Most compounds without a hit are left out; they make up all but 3.5% or so of the library.
MITF primary = inhibitors of human MITF | O75030 | inhibition, % at 2.6 µM | hit rate 0.91% among 650,000 | AlphaScreen MITF homodimerization, bead proximity signal; in the data active means inhibition above about 50%;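 further: 0% = vehicle wells with protein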
GPR151 activ = activators of human GPR151 | hit rate 1% among 650,000 | activation, % at 11.2 µM | PathHunter beta-arrestin GPR151 cells, luminescence | Q8TDV0; in the data active means activation above about 4.9%;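 further: 0% = median of compound wells and 100% = cells with positive control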
Target sequence (Q8TDV0 whole entry, looked up): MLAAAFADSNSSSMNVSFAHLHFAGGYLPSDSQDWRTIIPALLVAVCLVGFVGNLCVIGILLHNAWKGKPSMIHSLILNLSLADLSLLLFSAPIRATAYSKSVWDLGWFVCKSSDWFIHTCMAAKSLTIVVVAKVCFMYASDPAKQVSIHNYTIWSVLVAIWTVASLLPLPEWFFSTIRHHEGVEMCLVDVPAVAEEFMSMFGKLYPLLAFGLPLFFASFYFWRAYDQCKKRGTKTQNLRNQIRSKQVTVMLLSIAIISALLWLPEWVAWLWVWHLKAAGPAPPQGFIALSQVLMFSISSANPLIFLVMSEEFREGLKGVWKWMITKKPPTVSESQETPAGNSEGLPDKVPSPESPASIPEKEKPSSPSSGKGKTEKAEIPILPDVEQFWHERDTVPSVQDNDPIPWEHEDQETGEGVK
FBW7 act = activators of human E3 ligase FBW7 | Q969H0 | AlphaScreen FBW7–phospho-cyclin E peptide binding, activator screen | normalized activity (activation), % at 26.1 µM | hit rate 0.13% among 650,000 | AID 1259310; in the data active means normalized activity above about 1.9%;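 further: purified mutant Fbw7 with reduced substrate affinity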
TEAD-YAP block = TEAD-YAP interaction inhibition. AID 1259422. HEK-TIYL cells, TEAD-Gal4/YAP UAS-luciferase luminescence. inhibition, % at 9.12 µM. hit rate 1.4% among 640,000; in the data active means inhibition above about 32%;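 further: 0% = median of test compound wells and 100% = reference inhibitor wells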
Numbers without * were called inactive.

SMILES	MITF primary	GPR151 activ	FBW7 act	TEAD-YAP block
CC(=O)N(C1=C(N(C)C)C(=O)c2ccccc2C1=O)c1ccc(Cl)cc1	6.4	-3.4	-0.1	72.6*
COc1cccc(C2Nc3ccc(C(=O)c4ccccc4)cc3NC3=C2C(=O)CCC3)c1 (stereo unspecified)	-1.9	1.0	0.1	60.0*
Cc1ccc(S(=O)(=O)NCC(=O)OCc2cccc(C(F)(F)F)c2)cc1	0.4	0.2	0.1	2.1
COc1cc(C(=O)Nc2ncc(Cc3ccccc3)s2)cc(OC)c1OC	2.9	2.0	-0.3	53.4*
O=S1(=O)C=C(Sc2nc3ccccc3s2)c2ccccc21	-0.6	-0.6	0.1	61.1*
CCC(C)OC(=O)C1=C(C)NC2=C(C(=O)CC(c3ccc(Cl)cc3)C2)C1c1cccc(Cl)c1 (stereo unspecified)	11.2	1.0	1.9*	6.2
NC(=O)C1CCCN1c1nc(-c2cccs2)nc2ccccc12 (stereo unspecified)	-6.9	-0.1	0.0	3.1
C=CCc1ccc(OCCCNC(C)CC)c(OC)c1 (stereo unspecified)	13.1	1.2	-0.2	12.0
COc1ccc(/C=N/NC(=O)c2cc(O)c(O)c(O)c2)cc1Cn1cnc([N+](=O)[O-])n1	97.0*	-1.4	0.0	4.5
CCN(CC)C(=O)C1CCCN(c2nccc(NCc3cccc(C(F)(F)F)c3)n2)C1 (stereo unspecified)	6.7	1.5	0.0	17.4
COc1ccccc1CNC(=O)c1ccc(N2CC3CC(C2)c2cccc(=O)n2C3)c(NC(=O)c2ccncc2)c1 (stereo unspecified)	-4.7	1.2	-0.1	3.0
COc1cccc(-c2cn3c(n2)sc2cc(C(=O)N4CCC(C(N)=O)CC4)ccc23)c1	0.9	1.8	0.2	18.9
CCOC(=O)CN1c2ccccc2NC1C(C#N)c1ccc(OC)cc1 (stereo unspecified)	0.1	-2.3	0.4	36.5*
COc1ccc(-c2nc3ncnc(NCCOc4ccccc4)c3[nH]2)cn1	3.4	0.5	0.0	36.0*
CCCCNC(=O)CCn1nc(-c2ccccc2)c2ccccc2c1=O	3.0	0.1	-0.1	-2.6
COc1cc(NS(=O)(=O)c2ccc(Cl)cc2)c(OC)cc1Br	20.7	0.1	-0.1	33.5*
Cc1ccnc(NC(c2ccc(C(C)C)cc2)c2ccc3cccnc3c2O)c1 (stereo unspecified)	3.5	-0.1	-0.5	53.2*
COc1ccc(C)cc1S(=O)(=O)N1CCN(c2ccccc2F)CC1	0.3	0.9	-0.2	2.7
CSc1ccccc1NC(=O)COC(=O)c1ccc([N+](=O)[O-])o1	7.8	0.8	0.2	14.0
O=C(Oc1ccc2ccccc2c1)c1ccc([N+](=O)[O-])cc1	1.1	-1.3	-0.2	3.0
CC1CCN(C(=O)CSc2nc3ccccc3n2CC(=O)N2CC(C)CC(C)C2)CC1 (stereo unspecified)	14.7	-0.1	0.0	6.3
COc1ccc(NS(=O)(=O)c2ccc(NC(=O)Nc3ccc(C(C)=O)cc3)cc2)cc1	19.1	0.3	0.1	8.5
Cc1cc(Br)ccc1OCC(=O)N(C(C)C)C(C)C	39.5	1.8	0.1	5.1
NC(=O)c1cnn(-c2ccnc(NC(=O)Cc3ccc(F)cc3)c2)c1	-16.6	0.1	0.5	75.5*
CS(=O)(=O)N(CC(=O)NCCSCc1ccco1)c1ccc(F)c(Cl)c1	-5.3	-1.4	-0.3	-12.2
SMILES	MITF primary	GPR151 activ	FBW7 act	TEAD-YAP block
O=C1NC2(CCN(S(=O)(=O)c3cccs3)CC2)Oc2ccccc21	12.1	-1.3	2.0*	15.6
Cc1ccccc1NC(=O)c1sc(NC(=O)/C=C/c2ccccc2)nc1C	1.0	1.7	0.1	49.2*
COc1ccc(Nc2nc(NCc3ccccc3)c3ccccc3n2)cc1	3.0	-0.4	-0.1	43.6*
O=C(Nc1ccc(NC(=O)c2ccccc2)cc1)c1ccccc1	3.4	3.1	0.1	-1.9
O=C(CO)N/N=C\c1c(F)cccc1Cl	12.7	-0.2	0.2	30.9
Fc1cc(-c2nc(Nc3ccc(-n4ccnc4)cc3)ncc2F)cc(N2CCOCC2)c1	-4.3	-0.7	-0.1	57.4*
Cc1cccc(C(=O)Nc2cccc(-c3nc4ccccc4s3)c2)c1	-7.0	0.2	-0.1	-0.2
O=C(Nc1ccc(Cl)cc1Cl)/C(=C/c1cccc([N+](=O)[O-])c1)NC(=O)c1ccccc1F	-4.6	2.6	-0.2	0.1
COc1ccc(C(=O)Nn2c(SCC(=O)NC3CCCC3)nc3ccccc3c2=O)cc1	-1.2	-0.4	0.0	79.2*
CC(=NCCO)c1c(-c2ccccc2)[nH]n(-c2nc3ccccc3s2)c1=O	-12.9	-0.9	-0.5	-7.0
O=c1nc(N/N=C/c2ccc(Cl)cc2Cl)cn[nH]1	6.6	-6.6	0.0	67.0*
CCCC(=O)NC(c1ccc(F)cc1)c1ccc2cccnc2c1O (stereo unspecified)	31.0	-0.8	-0.7	86.3*
CSCCC(NC(C)=O)C(=O)OCC(=O)Nc1ccc(S(N)(=O)=O)cc1 (stereo unspecified)	4.6	-0.2	-0.2	-8.5
Cc1ccc(S(=O)(=O)NC(C)C(=O)Nc2ccc(C(F)(F)F)cc2)cc1 (stereo unspecified)	-16.9	0.3	-0.1	6.7
CCN(CC)CCN1C(=O)c2cccc3c(Cl)ccc(c23)C1=O	2.7	0.5	-0.1	70.5*
O=C(Nc1ccc(Br)cn1)c1cccc2ccccc12	-8.9	-1.1	-0.1	32.2*
COc1cc(/C=C2/N=C(c3ccc(Cl)cc3)OC2=O)cc(Br)c1OC(C)=O	8.5	-0.5	0.0	1.6
CC(=O)Nc1ccc(NC(=O)COc2ccccc2Cl)cc1	-12.4	-0.3	0.0	-15.2
COc1cccc(-c2cn3nc4c(nc3n2)CCCC4)c1	-1.4	-7.6	0.2	66.4*
CN(C)C1=C/C(=N/S(=O)(=O)c2ccccc2)c2ccccc2C1=O	58.5*	1.7	-0.3	90.3*
CC1=NC(Nc2nc(C)c3cc(C)ccc3n2)=NC(C)(C)C1	-7.7	-1.1	0.6	37.0*
COc1ccc(Br)cc1C1N=C(c2cccc(Cl)c2)CC(c2ccccc2O)N1 (stereo unspecified)	-7.0	-1.8	0.0	-31.6
O=c1[nH]c(=O)n(-c2ccccc2Cl)c(O)c1/C=C1\C=CC=N1	11.0	-1.2	-0.2	61.4*
O=C(CSc1ccccc1)N1CCC(CO)(CCc2ccccc2)CC1	17.4	-2.7	0.1	0.2
CC1(C)C(c2ccc(F)cc2)=[N+]([O-])C2(CCCCC2=O)N1O (stereo unspecified)	7.8	1.9	0.5	-6.8
Cc1ccc(-n2c(SCC(=O)Nc3nccs3)nnc2-c2ccccn2)c(C)c1	3.8	2.5	-0.1	17.1
Cc1ccc2nc(-c3ccccc3)cn2c1	-3.5	-10.2	0.7	98.0*
c1cncc(Nc2nc(NCCN3CCOCC3)c3ncn(-c4ccsc4)c3n2)c1	-2.6	1.1	-0.1	50.9*
CSc1ccc(C2C(C#N)=C(N)N(N(C)C)C3=C2C(=O)CC(c2ccccc2)C3)cc1 (stereo unspecified)	-18.1	-0.3	0.0	6.1
